Experimental data published in the supplement of paper PMC6411743.
± gives the standard deviation of the averaged measurements. The full data set covers some 5,400 targets. This sample favours those with the largest changes.

Compound: Nc1nc2c(ncn2[C@@H]2O[C@H](COP(=O)(O)OP(=O)(O)OP(=O)(O)O)[C@@H](O)[C@H]2O)c(=O)[nH]1 [guanosine triphosphate]
Assay: NP40-soluble protein abundance relative to vehicle (solubility fold change) (ratio); higher = more soluble protein in presence of GTP
How it was run: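 Eight concentrations, 0.1 to 10 mM, were tested on Jurkat crude lysate for 10 min at room temperature and then 3 min at 37 °C, in three independent experiments. The lysate was solubilised with 0.8% NP40 and benzonase, ultracentrifuged, and the supernatant TMT-labelled for LC-MS/MS. Each value is the fold change against the detergent-processed vehicle in its own replicate, from vsn-normalised intensities.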

UniProt Q9NYL9, sequence (Q9NYL9 whole entry): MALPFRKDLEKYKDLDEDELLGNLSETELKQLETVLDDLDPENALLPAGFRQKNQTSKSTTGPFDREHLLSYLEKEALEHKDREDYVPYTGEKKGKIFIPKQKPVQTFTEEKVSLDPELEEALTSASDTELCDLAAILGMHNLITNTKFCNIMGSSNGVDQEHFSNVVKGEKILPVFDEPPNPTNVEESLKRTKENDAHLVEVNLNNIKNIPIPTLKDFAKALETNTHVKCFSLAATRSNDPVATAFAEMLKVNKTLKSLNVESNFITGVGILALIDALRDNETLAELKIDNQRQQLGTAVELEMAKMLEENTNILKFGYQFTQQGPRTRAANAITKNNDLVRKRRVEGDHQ
UniProt Q9P0P0, sequence (Q9P0P0 whole entry): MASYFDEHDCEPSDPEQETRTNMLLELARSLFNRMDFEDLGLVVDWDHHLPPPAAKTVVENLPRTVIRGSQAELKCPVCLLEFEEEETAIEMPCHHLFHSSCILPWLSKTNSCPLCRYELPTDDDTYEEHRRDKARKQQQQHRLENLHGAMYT
UniProt Q9H0F7, sequence (Q9H0F7 whole entry, one chain of several): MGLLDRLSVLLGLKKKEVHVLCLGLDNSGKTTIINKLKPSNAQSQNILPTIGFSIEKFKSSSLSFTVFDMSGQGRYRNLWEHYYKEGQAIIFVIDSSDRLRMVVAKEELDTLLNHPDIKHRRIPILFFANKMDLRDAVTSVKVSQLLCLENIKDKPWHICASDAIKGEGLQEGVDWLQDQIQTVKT
UniProt Q9UG63, sequence (Q9UG63 whole entry): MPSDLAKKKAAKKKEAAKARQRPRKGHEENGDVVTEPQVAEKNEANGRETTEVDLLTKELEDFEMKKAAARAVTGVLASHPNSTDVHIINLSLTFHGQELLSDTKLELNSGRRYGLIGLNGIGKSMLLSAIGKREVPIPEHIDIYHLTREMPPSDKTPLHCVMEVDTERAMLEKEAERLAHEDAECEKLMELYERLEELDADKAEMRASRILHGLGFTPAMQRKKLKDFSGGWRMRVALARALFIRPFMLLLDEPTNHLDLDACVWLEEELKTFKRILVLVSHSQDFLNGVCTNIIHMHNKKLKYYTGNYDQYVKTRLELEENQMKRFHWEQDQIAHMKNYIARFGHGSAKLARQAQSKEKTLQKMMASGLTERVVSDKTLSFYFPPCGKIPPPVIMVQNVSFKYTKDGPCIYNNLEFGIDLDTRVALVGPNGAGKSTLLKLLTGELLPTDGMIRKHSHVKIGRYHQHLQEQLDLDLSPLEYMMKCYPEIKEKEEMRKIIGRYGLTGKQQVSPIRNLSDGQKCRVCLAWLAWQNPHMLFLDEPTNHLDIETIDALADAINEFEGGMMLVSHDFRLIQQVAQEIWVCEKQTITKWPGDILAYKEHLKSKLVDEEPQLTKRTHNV
UniProt Q92917, sequence (Q92917 whole entry): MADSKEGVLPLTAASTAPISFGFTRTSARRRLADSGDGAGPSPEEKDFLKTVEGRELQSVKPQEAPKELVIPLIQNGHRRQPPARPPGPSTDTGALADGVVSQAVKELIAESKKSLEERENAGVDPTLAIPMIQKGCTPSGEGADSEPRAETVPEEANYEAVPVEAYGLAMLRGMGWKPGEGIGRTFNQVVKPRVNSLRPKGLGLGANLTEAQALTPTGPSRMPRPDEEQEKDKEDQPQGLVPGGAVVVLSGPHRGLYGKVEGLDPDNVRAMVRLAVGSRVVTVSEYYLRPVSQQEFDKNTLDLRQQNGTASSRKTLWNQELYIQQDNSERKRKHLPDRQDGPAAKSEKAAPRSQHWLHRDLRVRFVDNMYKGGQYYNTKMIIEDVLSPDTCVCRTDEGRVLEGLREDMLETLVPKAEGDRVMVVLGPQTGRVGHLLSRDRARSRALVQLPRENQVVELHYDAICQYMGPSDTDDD
UniProt Q92833, sequence (Q92833 whole entry): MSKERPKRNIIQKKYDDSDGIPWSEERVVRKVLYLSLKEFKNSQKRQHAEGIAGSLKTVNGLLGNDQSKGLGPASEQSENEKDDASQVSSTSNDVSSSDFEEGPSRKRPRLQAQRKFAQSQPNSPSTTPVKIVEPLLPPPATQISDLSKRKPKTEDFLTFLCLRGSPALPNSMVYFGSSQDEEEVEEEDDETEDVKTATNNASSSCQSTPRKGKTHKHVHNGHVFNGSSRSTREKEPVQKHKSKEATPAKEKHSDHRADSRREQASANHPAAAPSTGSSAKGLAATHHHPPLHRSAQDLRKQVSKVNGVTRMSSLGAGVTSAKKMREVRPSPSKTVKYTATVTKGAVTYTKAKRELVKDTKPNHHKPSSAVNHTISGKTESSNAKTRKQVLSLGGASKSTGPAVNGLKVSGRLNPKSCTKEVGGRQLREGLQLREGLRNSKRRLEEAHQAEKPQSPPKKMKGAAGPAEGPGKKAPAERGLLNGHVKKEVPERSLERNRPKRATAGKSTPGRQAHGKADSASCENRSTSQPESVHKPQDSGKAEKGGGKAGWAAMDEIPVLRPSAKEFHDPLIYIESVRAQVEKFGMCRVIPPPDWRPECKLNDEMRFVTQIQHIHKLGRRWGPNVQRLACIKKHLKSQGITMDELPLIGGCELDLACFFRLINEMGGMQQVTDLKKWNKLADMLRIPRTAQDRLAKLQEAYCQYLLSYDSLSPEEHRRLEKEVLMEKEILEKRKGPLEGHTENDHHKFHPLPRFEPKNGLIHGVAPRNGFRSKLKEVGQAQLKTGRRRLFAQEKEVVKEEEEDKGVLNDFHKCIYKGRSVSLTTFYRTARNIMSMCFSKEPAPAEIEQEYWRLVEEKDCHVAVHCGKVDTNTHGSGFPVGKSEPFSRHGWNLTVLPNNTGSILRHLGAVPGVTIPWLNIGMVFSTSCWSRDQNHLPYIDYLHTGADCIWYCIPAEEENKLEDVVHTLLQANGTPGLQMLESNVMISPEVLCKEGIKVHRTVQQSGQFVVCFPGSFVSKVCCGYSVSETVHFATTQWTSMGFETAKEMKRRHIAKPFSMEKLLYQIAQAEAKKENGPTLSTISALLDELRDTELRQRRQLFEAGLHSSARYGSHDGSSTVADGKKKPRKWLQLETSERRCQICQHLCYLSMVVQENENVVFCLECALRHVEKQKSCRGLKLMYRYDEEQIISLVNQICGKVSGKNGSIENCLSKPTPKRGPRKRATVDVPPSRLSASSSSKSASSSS
UniProt Q96BY9, sequence (Q96BY9 whole entry, one chain of several): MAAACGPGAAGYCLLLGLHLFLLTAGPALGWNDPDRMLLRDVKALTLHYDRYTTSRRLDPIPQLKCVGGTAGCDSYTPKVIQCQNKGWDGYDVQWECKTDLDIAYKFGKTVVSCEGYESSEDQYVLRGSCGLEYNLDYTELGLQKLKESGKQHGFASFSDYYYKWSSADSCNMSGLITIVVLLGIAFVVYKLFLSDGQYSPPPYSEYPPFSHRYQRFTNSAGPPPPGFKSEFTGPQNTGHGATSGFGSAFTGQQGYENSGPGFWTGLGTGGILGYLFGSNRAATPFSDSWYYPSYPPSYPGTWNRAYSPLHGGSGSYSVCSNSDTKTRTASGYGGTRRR
UniProt Q9Y2S2, sequence (Q9Y2S2 whole entry): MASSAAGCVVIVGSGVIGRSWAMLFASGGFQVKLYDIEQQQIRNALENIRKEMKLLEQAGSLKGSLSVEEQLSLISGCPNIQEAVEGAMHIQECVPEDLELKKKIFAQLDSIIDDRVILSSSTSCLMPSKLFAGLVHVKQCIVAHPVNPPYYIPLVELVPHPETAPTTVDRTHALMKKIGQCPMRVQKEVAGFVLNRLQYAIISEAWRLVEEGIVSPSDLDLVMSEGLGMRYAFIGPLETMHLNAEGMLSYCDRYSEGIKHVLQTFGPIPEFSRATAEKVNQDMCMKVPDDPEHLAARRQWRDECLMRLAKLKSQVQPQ
UniProt Q9BVI0, sequence (Q9BVI0 whole entry, one chain of several): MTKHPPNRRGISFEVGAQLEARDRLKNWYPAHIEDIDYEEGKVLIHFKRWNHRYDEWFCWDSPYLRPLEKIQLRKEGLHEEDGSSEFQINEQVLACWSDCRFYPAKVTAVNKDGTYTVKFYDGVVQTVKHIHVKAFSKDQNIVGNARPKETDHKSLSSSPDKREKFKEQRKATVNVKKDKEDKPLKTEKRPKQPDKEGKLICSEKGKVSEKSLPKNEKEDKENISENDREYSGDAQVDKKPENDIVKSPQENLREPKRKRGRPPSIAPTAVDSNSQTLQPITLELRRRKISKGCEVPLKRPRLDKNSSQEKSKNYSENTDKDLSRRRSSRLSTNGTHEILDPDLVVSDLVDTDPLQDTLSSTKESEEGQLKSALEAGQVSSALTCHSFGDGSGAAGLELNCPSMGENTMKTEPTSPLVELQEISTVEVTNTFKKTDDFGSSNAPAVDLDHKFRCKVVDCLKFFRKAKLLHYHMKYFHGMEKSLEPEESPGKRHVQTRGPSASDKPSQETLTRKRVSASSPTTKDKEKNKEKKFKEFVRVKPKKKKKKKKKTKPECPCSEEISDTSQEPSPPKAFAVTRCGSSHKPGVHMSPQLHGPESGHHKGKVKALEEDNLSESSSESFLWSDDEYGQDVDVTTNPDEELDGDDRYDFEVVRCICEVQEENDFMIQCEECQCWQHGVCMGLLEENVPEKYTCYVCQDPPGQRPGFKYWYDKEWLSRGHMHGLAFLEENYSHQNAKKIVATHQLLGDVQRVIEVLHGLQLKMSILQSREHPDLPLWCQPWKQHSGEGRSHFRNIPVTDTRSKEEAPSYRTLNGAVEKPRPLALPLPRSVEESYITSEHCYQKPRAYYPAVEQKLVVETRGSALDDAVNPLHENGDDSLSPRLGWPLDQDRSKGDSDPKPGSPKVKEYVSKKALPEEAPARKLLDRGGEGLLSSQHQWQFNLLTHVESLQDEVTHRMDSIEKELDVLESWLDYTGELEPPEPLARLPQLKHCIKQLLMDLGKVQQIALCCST
UniProt Q9UKY7, sequence (Q9UKY7 whole entry): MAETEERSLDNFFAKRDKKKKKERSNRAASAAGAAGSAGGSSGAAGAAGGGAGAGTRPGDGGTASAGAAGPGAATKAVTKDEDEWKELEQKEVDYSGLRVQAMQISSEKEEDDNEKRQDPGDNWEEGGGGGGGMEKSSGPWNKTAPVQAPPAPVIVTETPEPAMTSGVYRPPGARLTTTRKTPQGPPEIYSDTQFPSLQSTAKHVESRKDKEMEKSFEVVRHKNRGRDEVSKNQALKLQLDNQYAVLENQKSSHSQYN

Target	NP40-soluble protein abundance (concentration: 0.1mM)	NP40-soluble protein abundance (concentration: 0.5mM)	NP40-soluble protein abundance (concentration: 1mM)	NP40-soluble protein abundance (concentration: 2mM)	NP40-soluble protein abundance (concentration: 4mM)	NP40-soluble protein abundance (concentration: 6mM)	NP40-soluble protein abundance (concentration: 8mM)	NP40-soluble protein abundance (concentration: 10mM)
UniProt Q96BY9|H0YAZ1	1.08 ± 0.15	1.08 ± 0.064	1.09 ± 0.15	1.1 ± 0.094	1.03 ± 0.11	1.01 ± 0.1	1.05 ± 0.19	1.07 ± 0.22
CCDC134 (UniProt Q9H6E4)	0.934 ± 0.071	0.893 ± 0.1	0.944 ± 0.089	0.911 ± 0.087	0.905 ± 0.077	0.881 ± 0.084	0.869 ± 0.1	0.86 ± 0.091
EXOSC4 (UniProt Q9NPD3)	1.07 ± 0.061	0.988 ± 0.057	0.996 ± 0.015	0.994 ± 0.11	1.12 ± 0.023	1.12 ± 0.095	1.11 ± 0.089	1.16 ± 0.054
ULBP2 (UniProt Q9BZM5)	0.893 ± 0.085	0.86 ± 0.1	0.918 ± 0.073	0.884 ± 0.1	0.907 ± 0.098	0.89 ± 0.043	0.916 ± 0.1	0.925 ± 0.088
UniProt Q9Y3D9|J3QLR8	1.01 ± 0.17	1.01 ± 0.19	1.61 ± 0.35	1.69 ± 0.093	1.771 ± 0.00083	1.61 ± 0.061	1.49 ± 0.28	1.73 ± 0.19
CDV3 (UniProt Q9UKY7)	0.957 ± 0.072	1.05 ± 0.071	0.915 ± 0.072	0.955 ± 0.11	0.889 ± 0.093	1 ± 0.092	1.09 ± 0.083	1.11 ± 0.068
RNF181 (UniProt Q9P0P0)	0.961 ± 0.027	0.925 ± 0.028	1.05 ± 0.077	1.03 ± 0.045	1.01 ± 0.013	1.02 ± 0.05	1.04 ± 0.1	1.09 ± 0.075
GPKOW (UniProt Q92917)	0.974 ± 0.07	0.995 ± 0.067	1.02 ± 0.077	0.975 ± 0.086	0.968 ± 0.071	0.99 ± 0.059	0.998 ± 0.057	1.01 ± 0.088
UniProt Q9Y2C4|Q9Y2C4-3|Q9Y2C4-4	1.2 ± 0.083	1.12 ± 0.049	1.11 ± 0.083	1.14 ± 0.088	1.08 ± 0.033	1.07 ± 0.081	1.01 ± 0.034	1.03 ± 0.044
UniProt Q9Y3L3|Q9Y3L3-2	0.998 ± 0.025	1 ± 0.045	0.994 ± 0.018	0.988 ± 0.099	0.981 ± 0.04	0.991 ± 0.052	0.958 ± 0.019	1.01 ± 0.034
STUB1 (UniProt Q9UNE7)	0.948 ± 0.056	0.8985 ± 0.0031	1.02 ± 0.1	1.03 ± 0.027	1.01 ± 0.078	1.01 ± 0.012	1.01 ± 0.049	1.03 ± 0.081
UniProt Q93052|A0A087WZF1|C9JXK9	0.985 ± 0.047	0.946 ± 0.086	0.944 ± 0.072	0.906 ± 0.071	0.884 ± 0.063	0.896 ± 0.081	0.906 ± 0.083	0.901 ± 0.09
UniProt Q9H0F7|Q9H0F7-2|A0A0J9YXT0	1.02 ± 0.063	1.03 ± 0.1	0.914 ± 0.011	0.986 ± 0.12	0.932 ± 0.065	0.904 ± 0.032	0.864 ± 0.061	0.882 ± 0.065
NCAPG (UniProt Q9BPX3)	0.992 ± 0.015	1.06 ± 0.016	0.986 ± 0.03	1.03 ± 0.044	0.978 ± 0.042	1.01 ± 0.047	0.987 ± 0.056	1.01 ± 0.031
UniProt Q9HD33|Q9HD33-2	1.01 ± 0.017	1.16 ± 0.087	1.34 ± 0.23	1.55 ± 0.39	1.7 ± 0.52	1.86 ± 0.49	2.03 ± 0.59	2.05 ± 0.64
UniProt Q9Y2S2|Q9Y2S2-2	1.09 ± 0.12	0.991 ± 0.11	0.974 ± 0.12	0.971 ± 0.11	0.948 ± 0.12	0.922 ± 0.13	0.946 ± 0.15	0.912 ± 0.18
UniProt Q9UBD5|Q9UBD5-2	0.981 ± 0.061	1.06 ± 0.076	0.957 ± 0.092	1.04 ± 0.049	0.998 ± 0.069	1.04 ± 0.04	1.02 ± 0.1	1.07 ± 0.018
UniProt Q9H8Y8|Q9H8Y8-3	0.893 ± 0.088	0.934 ± 0.09	0.911 ± 0.095	0.873 ± 0.087	0.836 ± 0.091	0.858 ± 0.059	0.884 ± 0.091	0.892 ± 0.12
UniProt Q9BTY7	0.967 ± 0.086	0.856 ± 0.056	1.07 ± 0.088	1.05 ± 0.033	1.03 ± 0.082	0.998 ± 0.049	0.924 ± 0.18	1.03 ± 0.14
DDX23 (UniProt Q9BUQ8)	1.04 ± 0.036	1.09 ± 0.067	1.19 ± 0.12	1.27 ± 0.075	1.55 ± 0.18	1.62 ± 0.19	1.89 ± 0.28	1.93 ± 0.23
TMOD3 (UniProt Q9NYL9)	0.878 ± 0.033	0.855 ± 0.044	1.03 ± 0.039	1.01 ± 0.029	1.02 ± 0.019	1.02 ± 0.026	1 ± 0.048	1.08 ± 0.04
MED10 (UniProt Q9BTT4)	1.01 ± 0.2	1.03 ± 0.098	0.973 ± 0.028	1.07 ± 0.11	0.95 ± 0.094	1.08 ± 0.05	0.968 ± 0.092	1.07 ± 0.038
UniProt Q99828|Q99828-2	0.956 ± 0.08	0.981 ± 0.11	1.02 ± 0.081	1.02 ± 0.084	1.02 ± 0.092	1 ± 0.12	0.996 ± 0.11	0.911 ± 0.12
UniProt Q9BVI0|A0A0A0MT13|Q5JWZ0|Q5JXL1	1.11 ± 0.068	1.07 ± 0.12	1.19 ± 0.078	1.27 ± 0.057	1.52 ± 0.056	1.553 ± 0.012	1.77 ± 0.08	1.71 ± 0.071
JARID2 (UniProt Q92833)	0.971 ± 0.078	1.07 ± 0.11	1.09 ± 0.088	1.08 ± 0.087	1.05 ± 0.04	1.05 ± 0.088	1.18 ± 0.04	1.15 ± 0.026
WDR3 (UniProt Q9UNX4)	1.12 ± 0.08	1.15 ± 0.098	1.13 ± 0.061	1.42 ± 0.13	1.81 ± 0.16	1.98 ± 0.2	2.04 ± 0.12	1.974 ± 0.012
DCUN1D5 (UniProt Q9BTE7)	0.984 ± 0.048	0.929 ± 0.07	0.918 ± 0.076	0.916 ± 0.077	0.948 ± 0.027	0.883 ± 0.056	0.891 ± 0.069	0.883 ± 0.074
UniProt Q9UG63|Q9UG63-2	1.1 ± 0.076	1.11 ± 0.014	1.07 ± 0.072	1.35 ± 0.072	1.83 ± 0.061	2.15 ± 0.12	2.39 ± 0.11	2.744 ± 0.018
UniProt Q9NS23|Q9NS23-2|Q9NS23-3|Q9NS23-4|Q9NS23-5	0.978 ± 0.032	1.03 ± 0.098	1.04 ± 0.051	1.04 ± 0.058	1.05 ± 0.09	1.01 ± 0.022	0.971 ± 0.056	0.968 ± 0.11
